PLCb3 inh = human PLC-beta3 inhibitors, primary screen, biochemical, fluorescence; Purified PLC-beta3, fluorogenic substrate; inhibition, % at 12.2 µM; 1-phosphatidylinositol 4,5-bisphosphate phosphodiesterase beta-3 (Homo sapiens), Q01970; AID 720704, 2013; 370,000 tested, 0.18% active
Target sequence (Q01970 whole entry, looked up): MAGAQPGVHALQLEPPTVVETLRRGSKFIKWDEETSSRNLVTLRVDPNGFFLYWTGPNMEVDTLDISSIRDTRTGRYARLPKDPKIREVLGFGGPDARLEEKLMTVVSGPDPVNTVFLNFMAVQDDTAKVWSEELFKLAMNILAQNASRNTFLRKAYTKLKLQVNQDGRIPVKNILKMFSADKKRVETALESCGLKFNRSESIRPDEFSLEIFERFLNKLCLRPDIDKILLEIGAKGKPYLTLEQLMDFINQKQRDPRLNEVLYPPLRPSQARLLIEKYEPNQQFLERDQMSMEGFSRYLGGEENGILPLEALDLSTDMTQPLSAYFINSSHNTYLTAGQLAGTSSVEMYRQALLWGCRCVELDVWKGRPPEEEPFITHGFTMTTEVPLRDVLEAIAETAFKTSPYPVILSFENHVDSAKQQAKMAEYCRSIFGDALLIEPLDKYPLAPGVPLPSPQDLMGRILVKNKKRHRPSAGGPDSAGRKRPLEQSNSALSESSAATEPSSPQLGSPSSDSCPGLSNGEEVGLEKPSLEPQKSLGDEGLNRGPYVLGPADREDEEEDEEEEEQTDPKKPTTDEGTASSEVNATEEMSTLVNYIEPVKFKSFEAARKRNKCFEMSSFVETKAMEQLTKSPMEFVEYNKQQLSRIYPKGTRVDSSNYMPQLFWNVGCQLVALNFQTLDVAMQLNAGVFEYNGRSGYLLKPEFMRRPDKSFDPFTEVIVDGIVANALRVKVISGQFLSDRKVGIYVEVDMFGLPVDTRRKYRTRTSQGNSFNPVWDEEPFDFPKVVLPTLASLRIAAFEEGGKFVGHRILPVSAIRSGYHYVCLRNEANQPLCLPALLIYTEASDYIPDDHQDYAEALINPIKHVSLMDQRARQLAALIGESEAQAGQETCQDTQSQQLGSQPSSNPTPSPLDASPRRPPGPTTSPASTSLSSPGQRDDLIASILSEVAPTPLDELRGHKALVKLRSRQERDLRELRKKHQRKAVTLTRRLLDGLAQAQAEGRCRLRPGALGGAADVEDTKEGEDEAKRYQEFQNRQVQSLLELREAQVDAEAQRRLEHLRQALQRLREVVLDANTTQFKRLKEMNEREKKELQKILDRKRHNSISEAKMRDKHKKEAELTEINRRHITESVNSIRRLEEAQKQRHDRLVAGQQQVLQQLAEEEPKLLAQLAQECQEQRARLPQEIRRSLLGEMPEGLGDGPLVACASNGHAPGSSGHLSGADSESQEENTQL
KLK7 zymogen act = proKLK7 zymogen activators, primary screen, biochemical, fluorescence intensity. Kallikrein-7 (Homo sapiens), P49862. purified proKLK7, EDANS-DABCYL substrate fluorescence; 100% is mature enzyme control, 0% vehicle. activation, % at 7 µM. 370,000 tested, 0.9% active. AID 652039, 2013;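 active = activation above the mean of all tested compounds plus 3 SD, computed per campaign excluding outliers beyond control limits, cut at about 13% in these data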
PLC-gamma1 inh = PLC-gamma1 enzyme inhibitors, primary screen, biochemical, fluorescence, purified enzyme | 1-phosphatidylinositol 4,5-bisphosphate phosphodiesterase gamma-1 (Homo sapiens), P19174 | fluorogenic substrate | inhibition, % at 12.2 µM | 370,000 tested, 0.84% active | AID 720700, 2013; in the data active = inhibition above about 9.5%
ADAM10 inh = human ADAM10 inhibitors, primary screen, biochemical, QFRET, HTS | Disintegrin and metalloproteinase domain-containing protein 10 (Homo sapiens), O14672 | recombinant ADAM10, EDANS/DABCYL FRET peptide cleavage, 3 h | inhibition, % at 7 µM | 370,000 tested, 0.62% active | AID 720582, 2013;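 active = inhibition above a per-campaign cutoff equal to the mean of compounds falling between control-based bounds plus 3 SD, cut at about 20% in these data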
ADAM17 inh = ADAM17 inhibitors, primary screen, biochemical, QFRET; Disintegrin and metalloproteinase domain-containing protein 17 (Homo sapiens), P78536; recombinant ADAM17, EDANS/DABCYL FRET peptide cleavage; inhibition, % at 6.95 µM; 370,000 tested, 0.83% active; AID 720648, 2013;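 active = inhibition above the mean of compounds lying between control limits plus 3 SD, set per campaign, cut at about 8.5% in these data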
HGIII-sPLA2 inh = human group III sPLA2 inhibitors, primary screen, biochemical, QFRET, BODIPY PC-A2 liposome substrate; inhibition, % at 12.2 µM; Group 3 secretory phospholipase A2 (Homo sapiens), Q9NZ20; 370,000 tested, 0.56% active; QFRET BODIPY PC-A2 liposome hydrolysis, fluorescence;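 active = inhibition above mean plus 3 SD of compounds lying within the high and low control bounds, cut at about 19% in these data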
PLCgamma1 ctr = PLC-gamma1 enzyme inhibitors, counter-screen for PLC-beta3 inhibitor project, biochemical, fluorescence. shares compounds with PLC-gamma1 inh. purified PLC-gamma1, fluorogenic substrate. 3,300 tested, 3.1% active. AID 743258, 2014. inhibition, % at 12.3 µM; in the data active = inhibition above about 9.5%
PLCbeta3 conf = PLC-beta3 inhibitor confirmation, biochemical, fluorescence, purified enzyme; 3,300 tested, 1% active; AID 743261, 2014; inhibition, % at 12.3 µM; fluorogenic substrate fluorescence; shares compounds with PLC-gamma1 inh
A number is an active result; – = inactive; · = no result given. Most compounds without a hit are left out; they make up all but 3.4% or so of the library. Cut-off read from the data, not from the text of the source, unless noted: active = inhibition above about 11%; inactive = the rest.

SMILES	PLCb3 inh	KLK7 zymogen act	PLC-gamma1 inh	ADAM10 inh	ADAM17 inh	HGIII-sPLA2 inh	PLCgamma1 ctr	PLCbeta3 conf
COC(=O)c1sc(N)c(C(=O)OC)c1CSc1nnnn1C	–	–	9.9	–	–	–	–	–
Cc1cn(-c2cc(NC(=O)c3ccc(C)c(Nc4nccc(-c5cccnc5)n4)c3)cc(C(F)(F)F)c2)cn1	–	–	–	–	–	–	·	·
Clc1cc(Cl)c2nc(N3CCCC3)sc2c1	–	–	12.1	–	–	–	–	–
Cc1ccc(C(=O)Nc2ccc(C)c(S(=O)(=O)Nc3ccccc3Cl)c2)s1	–	–	–	–	–	–	·	·
CCCC(CCC)C(=O)Oc1cc(C)[nH]c(=O)c1[N+](=O)[O-]	–	–	–	–	–	–	·	·
Cc1nc2c3cc(F)ccc3n(CCN3CCCCC3)c2s1	–	–	9.7	–	–	–	–	–
O=C(Nc1nn[nH]n1)C12CC3CC(CC(C3)C1)C2	–	–	10	–	–	–	–	–
CCCCCCCCN1C(=O)[C@@H](CC(=O)N2CCOCC2)C[C@@]2(C(=O)OC)C1=C[C@H](C1CCCC1)O[C@@H]2C	–	–	–	–	–	–	·	·
CCN(CC)CCCNC(=O)C1CCC(=O)N(c2ccc(OC)cc2)C1c1ccc(F)cc1 (configuration not stated)	–	–	12	–	–	–	–	–
Cn1nc(-c2ccccn2)nc2c(=O)n(C)c(=O)nc1-2	–	–	51	–	–	–	32	–
COC(=O)C1CN(Cc2cn(Cc3ccccc3)nn2)CCS(=O)(=O)N1Cc1ccc(Cl)cc1 (configuration not stated)	–	–	–	–	–	–	·	·
c1ccc(Cn2ccc3ccc(-c4ccc5ccn(Cc6cccc(-c7cccs7)c6)c5c4)cc32)cc1	–	–	–	–	–	–	·	·
CN(C)CCCN(CCCN(C)C)C(=S)Nc1ccc(S(=O)(=O)N2CCOCC2)cc1	–	–	10.6	–	–	–	–	–
O=C(Nc1ccc(Br)cc1)C1CCCN(S(=O)(=O)c2cccnc2)C1 (configuration not stated)	11.2	–	–	–	–	–	–	–
O=C(NCCc1c[nH]c2ccccc12)c1ccc2c(c1)ncn2C1CCCCC1	–	–	–	–	–	–	·	·
O=C(CCc1ccccc1)N[C@H]1[C@@H](OC(=O)c2cnccn2)CCC[C@@]12C(=O)N(Cc1ccccc1)c1ccccc12	–	–	12	–	–	–	14	–
CC(C)[C@@H](C)/C=C/[C@@H](C)[C@H]1CC[C@@H]2[C@]1(C)CCC1[C@]23C=C[C@]2(C[C@@H](O)CC[C@]12C)N(c1ccc(Br)cn1)O3 (some centres not stated)	–	–	9.9	–	–	–	–	–
Cc1ccc2c(c1)-c1c(cnn1CC(=O)NCCc1cccc(F)c1)CO2	–	–	–	–	–	–	·	·
CCOC(=O)CCCCCC(=O)Nc1ccc2c(c1)C(=O)N([C@H](C)CO)C[C@@H](C)[C@@H](CN(C)C(=O)CCC(F)(F)F)OCCCC[C@H](C)O2	–	–	12.2	–	–	–	–	–
CN(C)S(=O)(=O)c1ccc(NC(=O)/C=C/c2ccccc2Cl)cc1	–	–	–	–	–	–	·	·
CC(=O)N1CCc2cc(Br)c(S(=O)(=O)NCc3ccc(Cl)cc3)cc21	–	–	–	–	–	–	·	·
COc1ccc(Cn2cc(CN3[C@H](Cc4ccccc4)COc4cc(Br)ccc4S3(=O)=O)nn2)cc1	–	–	–	–	–	–	·	·
COC(=O)[C@]12C[C@H](CC(=O)N3CCCC3)C(=O)N(Cc3cccc4ccccc34)C1=C[C@H](COCc1ccccc1)O[C@@H]2C	–	–	9.5	–	–	–	–	–
COc1ccc(N2CCCN(CC(=O)Nc3ccc(Cl)c(Cl)c3)CC2)cc1	–	–	–	–	–	–	·	·
CC(c1nccs1)N(C)C(=O)CCc1nnc(CCc2ccccc2)o1 (configuration not stated)	–	–	11.9	–	–	–	–	–
SMILES	PLCb3 inh	KLK7 zymogen act	PLC-gamma1 inh	ADAM10 inh	ADAM17 inh	HGIII-sPLA2 inh	PLCgamma1 ctr	PLCbeta3 conf
FC(F)(F)c1ccccc1NC(=S)Nc1ccccc1	–	–	10.7	–	–	–	–	–
CC(=O)Nc1ccc(S(=O)(=O)NCc2cn3ccsc3n2)cc1	11.2	–	10.9	–	–	–	–	–
COc1ccc2nc(N3CCC(C)CC3)c(C#N)cc2c1	–	–	–	–	–	–	·	·
O=S(=O)(/N=C(/Nc1ccccc1)C(F)(F)F)c1ccccc1	–	–	9.6	–	–	–	–	–
O=[N+]([O-])c1ccccc1S(=O)(=O)N1CCc2ccccc2C1	12	–	–	–	–	–	–	–
COc1ccc(CC(=O)NCC2CCCN(Cc3cc(OC)cc(OC)c3)C2)cc1 (configuration not stated)	–	–	13	–	–	–	–	–
CC(=O)Nc1ccc(/C=N\NC(=O)c2cccc(S(=O)(=O)N(C)C)c2)cc1	–	–	–	–	–	–	·	·
CCc1ccc(OC)c(S(=O)(=O)Nc2ccccc2C)c1	–	–	–	–	–	–	·	·
CCn1c(=S)sc2c(=O)n(CC(=O)Nc3cccc(Cl)c3)c(C)nc21	–	–	10	–	–	–	–	11
O=C(Nc1ccc(Cl)c(Cl)c1)Nc1ccc(Br)cc1F	11.9	–	–	–	–	–	–	–
O=C(NNC(=O)c1ccncc1)Nc1ccc(N=Nc2ccccc2)cc1	–	–	11.6	–	–	–	–	–
CCCC[C@H]1C2CC(OC(=O)Nc3cccc(F)c3)C(C2)[C@H]2CCCCN21 (some centres not stated)	–	–	–	–	–	–	·	·
CC(C)NC(=O)C1(C)CCCN1C/C=C/c1ccccc1 (configuration not stated)	–	–	–	–	–	–	·	·
COC(=O)[C@]1(CNC(C)=O)CC(=O)N(C)[C@@H]1c1ccccc1	–	–	–	–	–	–	·	·
COc1ccc(OC)c(NC(=O)C(CC(=O)O)Cc2ccc(Cl)cc2)c1 (configuration not stated)	–	–	–	–	–	–	·	·
CC1=C2NC(N)=[N+](Cc3ccc4c(c3)OCO4)CC2n2c(=O)n(-c3ccccc3)c(=O)n2C1 (configuration not stated)	–	–	–	–	–	–	·	·
